This is an account of results in PubChem BioAssay (NCI).

The nature of assay [1]: NCI Yeast Anticancer Drug Screen. Data for the rad50 strain (AID 155).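 Further: 0% = growth of vehicle-only cultures of the same strain.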 Particulars: S. cerevisiae rad50 strain growth inhibition; at 50.0 µM; stronger effect = higher value. The gist of the method:
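Vehicle-treated cultures provide the reference for the growth inhibition reported for compound-exposed, repair-deficient yeast.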

A short description of assay [2]: NCI Yeast Anticancer Drug Screen. Data for the mec2-1 strain (AID 157). Particulars: S. cerevisiae mec2-1 strain, at 50.0 µM, stronger effect = higher value. The gist of the method:
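Each compound was tested on mec2-1 yeast, a strain altered in DNA damage repair or cell cycle control. Growth inhibition is reported relative to vehicle.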

Assay [3] in a line: NCI Yeast Anticancer Drug Screen. Data for the sgs1 mgt1 strain (AID 161).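 Further: 0% = growth of cultures given vehicle only.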 Particulars: S. cerevisiae sgs1 mgt1 strain, at 50.0 µM, stronger effect = higher value. The gist of the method: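 Read-out: growth inhibition vs vehicle controls. Cells: mutant yeast strain deficient in DNA damage repair.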
Assay [4] can be described thus: NCI Yeast Anticancer Drug Screen. Data for the cln2 rad14 strain (AID 165).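 Further: 0% = growth equal to vehicle treated cultures.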 Particulars: S. cerevisiae cln2 rad14 strain, at 50.0 µM, stronger effect = higher value. Summed up:
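Test compounds were added to cln2 rad14 yeast cultures; inhibition of growth was then determined by comparison with vehicle treatment.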

A short description of assay [5]: NCI Yeast Anticancer Drug Screen. Data for the bub3 strain (AID 167). Particulars: S. cerevisiae bub3 mutant strain, at 50.0 µM, stronger effect = higher value. The gist of the method: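 Mutant yeast screening strain plus compound; vehicle-treated cultures serve as the 0% inhibition reference.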
The nature of assay [6]: NCI Yeast Anticancer Drug Screen. Data for the mlh1 rad18 strain (AID 175). Particulars: S. cerevisiae mlh1 rad18 strain growth inhibition; at 50.0 µM; stronger effect = higher value. Summed up:
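Inhibition values reflect reduced growth of mutant yeast versus vehicle-treated controls following compound exposure; the mutations affect DNA damage repair.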

Compounds without any hit were thinned out: in the full panel of roughly 79,000, 15% have a hit. A number with no mark means an inactive call. Activity calls are given as the source filed them. No stated cut-off is given here; in the data, active means growth inhibition above about 70%; inactive means the rest.

For `N#CC(C#N)c1ccccc1`, the growth inhibition in assay [1] is 29.1%; in assay [2] it was 2.6%; in assay [3], 3.5%; in assay [4], -4.05%; in assay [5], 8.75%; in assay [6], 1.2%.

As for `O=CNNC(=O)C(Cl)Cl`, the growth inhibition in assay [1] is 4.25%; in assay [2], -11.9%; in assay [3], -10.1%; in assay [4], -31.3%; in assay [5] it was -3.45%; in assay [6] it was 8.9%.

For `CC(=O)N[C@@H](C[S-])C(=O)O.O=[N+]([O-])O.[Ag+]`, the growth inhibition in assay [1] is -1.95%; in assay [2], 0.95%; in assay [3], 53.8%; in assay [4], 25.1%; in assay [5], 19.9%; in assay [6], 21.1%.

For `CCN(CC)C(=S)SC1C(=O)NC(=O)NC1=O`, the growth inhibition in assay [1] was 23.3%; in assay [2], -15.4%; in assay [3], 20.1%; in assay [4], 20.6%; in assay [5], 1.9%; in assay [6], 16.1%.

For the compound `CC1=C/C(=N\[Se]c2ccccc2)C(=O)C(C)=C1`, the growth inhibition in assay [1] was 43.7%; in assay [2], 27.4%; in assay [3], 24%; in assay [4] it was -9.05%; in assay [5] it was 47.4%; in assay [6], 36.3%.

Take `NC1C[S][Sn][O]C1=O` (stereo not given): the growth inhibition was 14.2% in assay [1]; 14.3% in assay [2]; 3.2% in assay [3]; -21.4% in assay [4]; 4.9% in assay [5]; 14.6% in assay [6].

Turning to `c1ccc2c(c1)CC1OCN3CN(COC4Cc5ccccc5CC43)C1C2` (stereo not given), the growth inhibition in assay [1] is 0.75%; in assay [2], -4.7%; in assay [3] it was 1.2%; in assay [4], -5.9%; in assay [5], -1.45%; in assay [6], -7.15%.

As to `CC(=O)[O-].[Ni].c1ccc(/C(=N\Nc2ccccn2)c2ccccn2)cc1`, the growth inhibition is 19.8% in assay [1]; 3.15% in assay [2]; 4.25% in assay [3]; -3.7% in assay [4]; -4.6% in assay [5]; 18.6% in assay [6].

For `O=C1NC(=O)C(=C2C(=O)COC2=O)C(=O)N1`, the growth inhibition in assay [1] was -4.4%; in assay [2] it was -16.6%; in assay [3] it was -13.8%; in assay [4] it was -1.7%; in assay [5], -2.8%; in assay [6], -19.5%.

Consider `c1ccc(CC[n+]2cccc3ccccc32)cc1`, for which the growth inhibition in assay [1] is -3.8%; in assay [2] it was 11.2%; in assay [3], 3.95%; in assay [4], -26.3%; in assay [5] it was -8.1%; in assay [6] it was -6.85%.

Regarding `CC(C)(C)[SH+]CC[SH+]C(C)(C)C.[C-]#[O+].[C-]#[O+].[C-]#[O+].[C-]#[O+].[Cr]`, the growth inhibition in assay [1] is 13.6%; in assay [2] it was -19.1%; in assay [3], -7.25%; in assay [4], -4.4%; in assay [5], 3.65%; in assay [6] it was 3.35%.

For `CC1(C(=O)O)C2[Se]c3[se]ccc3C2C1(C)C(=O)O` (stereo not given), the growth inhibition was -3.45% in assay [1]; -12.7% in assay [2]; -3.5% in assay [3]; -12.2% in assay [4]; 1.8% in assay [5]; -4.55% in assay [6].

For the compound `Cc1c2n(c3ccccc13)CC1CON(C)C21` (stereo not given), the growth inhibition in assay [1] is -14.4%; in assay [2], -11.5%; in assay [3] it was -8.95%; in assay [4], -1.3%; in assay [5], -31.4%; in assay [6], -19.9%.

On to `CN(C)c1ccc(/C=C/[N+](=O)[O-])cc1`, for which the growth inhibition is -3% in assay [1]; -17.4% in assay [2]; 12.4% in assay [3]; -15.7% in assay [4]; 0.6% in assay [5]; -3.25% in assay [6].

Turning to `O.O.O=C(O)CC(=O)O.[NH-]C1CCCCC1[NH-].[Pt+2]` (stereo not given), the growth inhibition in assay [1] is -25.4%; in assay [2], -5.3%; in assay [3] it was -20.4%; in assay [4], -18.9%; in assay [5], 2.75%; in assay [6], -28.6%.

In the case of `O=C(C1C(c2ccccc2)N1C1CCCCC1)C1C(c2ccccc2)N1C1CCCCC1` (stereo not given), the growth inhibition is 6% in assay [1]; 17.9% in assay [2]; 10.6% in assay [3]; -5.1% in assay [4]; -10.5% in assay [5]; 8.7% in assay [6].

On to `Cc1ccc(NC(=O)C(Cl)(Cl)Cl)cc1Cl`, for which the growth inhibition in assay [1] is 1.8%; in assay [2], 20.6%; in assay [3] it was 16.4%; in assay [4], -5.2%; in assay [5] it was 25.2%; in assay [6] it was 14.8%.

Regarding `CCOP(=O)(OCC)C(C#N)OC(C)(C)C` (stereo not given), the growth inhibition is 4.4% in assay [1]; 20.4% in assay [2]; 12.2% in assay [3]; -0.25% in assay [4]; 10.3% in assay [5]; 2.35% in assay [6].

In the case of `CCOC(CBr)OCC`, the growth inhibition was 14.4% in assay [1]; -4.75% in assay [2]; 0.45% in assay [3]; -25.7% in assay [4]; 7.55% in assay [5]; 20.8% in assay [6].

`CC[CH2][Sn]([CH2]CC)[CH2]CC.CC[CH2][Sn]([CH2]CC)[CH2]CC`: the growth inhibition in assay [1] was 99.2% (active); in assay [2], 99.5% (active); in assay [3] it was 99.5% (active); in assay [4], 99.5% (active); in assay [5], 98.6% (active); in assay [6] it was 99.4% (active).
